GDH-TPI counter-1: GDH-TPI coupled enzyme inhibition counter-screen | GDH-TPI coupled enzyme counterscreen, NADH absorbance | inhibition, % at 4.8 µM | actives 1.2% (n = 360,000) | AID 588335; in the data active = inhibition above about 30%;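 also: 0% = DMSO wells and 100% = wells lacking the enzyme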
Mtb betalactam: beta-lactam sensitization of Mtb H37Rv; M. tuberculosis H37Rv growth with meropenem, percent inhibition; inhibition, % at 25 µM; actives 0.27% (n = 330,000);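 also: growth measured after seven days incubation then overnight dye step; 0% = bacteria only wells and 100% = bacteria with antibiotic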
UGM FP inh: inhibitors of M. tuberculosis UDP-galactopyranose mutase. P9WIQ1. purified UGM, fluorescence polarization probe displacement. inhibition, % at 10 µM. actives 0.06% (n = 320,000). AID 504406; in the data active = inhibition above about 10%, passing the limit was not always enough
Target sequence (P9WIQ1 whole entry, looked up): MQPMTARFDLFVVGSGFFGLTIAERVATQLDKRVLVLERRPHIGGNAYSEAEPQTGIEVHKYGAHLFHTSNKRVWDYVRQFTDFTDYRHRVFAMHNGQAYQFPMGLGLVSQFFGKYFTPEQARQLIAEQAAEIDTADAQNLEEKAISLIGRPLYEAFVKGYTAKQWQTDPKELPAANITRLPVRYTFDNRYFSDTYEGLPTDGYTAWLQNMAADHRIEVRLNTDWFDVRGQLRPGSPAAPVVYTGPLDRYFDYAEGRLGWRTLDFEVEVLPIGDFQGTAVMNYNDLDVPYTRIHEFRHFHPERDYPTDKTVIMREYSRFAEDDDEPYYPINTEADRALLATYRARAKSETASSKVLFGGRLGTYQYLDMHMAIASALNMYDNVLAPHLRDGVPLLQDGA
FBA Mtb inh: inhibits M. tuberculosis FBA enzyme; P9WQA3; purified M. tuberculosis FBA, fluorescence read-out; inhibition, % at 1 µM; actives 2.3% (n = 360,000); in the data active = inhibition above about 27%;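 also: 0% = vehicle and 100% = reference inhibitor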
Rv3671c protease: Rv3671c (M. tuberculosis) protease inhibition; inhibition, % at 5.96 µM; actives 0.048% (n = 320,000); AID 2606; in the data active = inhibition above about 38%;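 also: extracellular domain of Rv3671c used as enzyme; 0% = enzyme with DMSO and 100% = no enzyme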
PriA SSB inh: K. pneumoniae PriA-SSBct interaction inhibition; AlphaScreen SSBct-PriA binding, biotinylated peptide; inhibition, % at 33 µM; actives 0.6% (n = 430,000); AID 1272365; in the data active = inhibition mostly above about 37%, no sharp cut-off; inactive = mostly below about 20%;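 also: plate controls were negative control peptide for no effect and reference peptide for full effect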
Mtb FBA confirm: Mtb FBA inhibition, confirmed; shares compounds with FBA Mtb inh; purified M. tuberculosis FBA, fluorescence read-out; inhibition, % at 1 µM; actives 78% (n = 5,600); in the data active = inhibition above about 27%;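 also: 0% = vehicle wells and 100% = reference inhibitor wells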
GDH-TPI counter-2: inhibits GDH-TPI coupling enzymes, flagging Mtb FBA hits; shares compounds with FBA Mtb inh; GDH-TPI coupled enzyme counterscreen, fluorescence; inhibition, % at 1 µM; actives 81% (n = 5,600); in the data active = inhibition above about 10%
GDH-TPI DR: GDH-TPI dose response counter-screen for Mtb FBA; shares compounds with FBA Mtb inh; GDH-TPI coupled enzyme assay, fluorescence, artifact counterscreen; IC50, µM; actives 79% (n = 170); AID 652145
Numbers without * were called inactive; nt = no result shown; + = active, no number. This is a sample that favours compounds with a hit; in the whole collection about 3.2% have one here. Unless noted, no rule for the calls is given here.

SMILES	GDH-TPI counter-1	Mtb betalactam	UGM FP inh	FBA Mtb inh	Rv3671c protease	PriA SSB inh	Mtb FBA confirm	GDH-TPI counter-2	others
COc1ccc2cc(C(=O)NCc3ccco3)c(=O)oc2c1	33*	5	-5	46*	7	-30	35*	26*
COc1cc2ccc(=O)oc2c(O)c1O	13	nt	nt	5	nt	-2	nt	nt
Cn1c(-c2cccc(F)c2)nc2c1c(=O)[nH]c(=O)n2Cc1ccccc1	-13	-1	1	28*	3	2	4	-3
CCOC(=O)C(CC)Sc1nnc(NC(=O)c2ccc3c(c2)OCO3)s1 (stereo not given)	nt	nt	nt	nt	nt	3	nt	nt
O=C(NC1CCCCC1)c1ccc2ccccc2c1O	27	nt	nt	28*	nt	nt	5	-3
CCCC[C@H](Sc1nc(N)c(NC(=O)c2ccc(OCC)cc2)c(=O)[nH]1)C(=O)O	nt	nt	nt	nt	nt	-19	nt	nt
COc1cccc(CNC(=S)Nc2ccc3c(c2)c(=O)n(C)n3Cc2ccccc2)c1	6	nt	nt	56*	nt	nt	68*	44*
O=C(Nc1ccc(F)cc1)Nc1cccc(-c2ccc(N3CCCC3)nn2)c1	nt	nt	nt	nt	nt	-2	nt	nt
COC1CCN(C(=O)Cn2cnc3ccccc32)CC1	nt	nt	nt	nt	nt	-10	nt	nt
OC[C@@H]1[C@@H](c2ccccc2)C(c2cccc(Cl)c2)=NN1c1ccccc1	-6	nt	nt	50*	nt	-7	122*	134*
CN(C)CCNC(=O)/C(=C/c1ccc(-c2cccc([N+](=O)[O-])c2)o1)NC(=O)c1ccccc1	9	0	1	-5	-3	9	nt	nt
COc1cccc(-c2c(-c3cc(OC)cc(OC)c3)n(C)c3ccc(-c4ccc5cc[nH]c5c4)cc23)c1	33*	-6	-1	34*	3	-6	58*	43*
CCCc1cc(=O)oc2cc(C)cc(OC(C)C(=O)NCc3ccncc3)c12 (stereo not given)	5	9	0	58*	-7	-6	+	+
Cc1c(C)c2ccc(O[C@@H]3O[C@H](CO)[C@H](O)[C@H](O)[C@H]3O)c(C)c2oc1=O	16	-3	-2	34*	nt	-6	49*	44*
COc1ccc(Cl)cc1C(=O)N1CCN(c2nccn2C)CC1	nt	nt	nt	nt	nt	1	nt	nt
CC1CCc2sc(C(=O)NN=Cc3ccc(O)cc3)cc2C1 (stereo not given)	nt	nt	nt	nt	nt	14	nt	nt
COc1ccccc1C=NNC(=O)C(=O)Nc1ccccc1OC(F)(F)C(F)F	nt	nt	nt	nt	nt	-3	nt	nt
O=C(Nc1cc(S(=O)(=O)N2CCCCC2)ccc1Cl)c1ccccc1NS(=O)(=O)c1ccc(F)cc1	8	7	1	33*	-10	-5	-7	-6
NC(=O)CSc1nccn1-c1cccc(C(F)(F)F)c1	nt	nt	nt	nt	nt	-2	nt	nt
Cn1c2ccccc2c(=O)c2cc(C#Cc3cccc(N)c3)ccc21	15	2	2	8	-12	-6	nt	nt
CCOC(=O)c1[nH]c2ccc(F)cc2c1NC(=O)c1ccccc1C(=O)O	-2	8	0	59*	nt	-2	5	0
O=C(c1cc2c(s1)CCCC2)N1CCN(c2ccccc2)CC1	-1	-7	0	34*	1	-3	84*	67*
Cc1ccc(Nc2nnc(-c3ccccc3N)o2)cc1C	7	-2	4	49*	5	-2	11	3	GDH-TPI DR=3.1*
CSc1ccc(CC(=O)Nc2nnc(Cc3cccs3)o2)cc1	nt	nt	nt	nt	nt	-5	nt	nt
Cc1ccc2[nH]c3c(c2c1)CCNC3=O	11	-2	0	75*	2	6	113*	93*
COc1ccc2c(Cl)c(C(=O)NN=Cc3ccc4c(c3)OCO4)sc2c1	nt	nt	nt	nt	nt	11	nt	nt
COc1ccc2c(C)c(CC(=O)N3C[C@H]4C[C@@H](C3)c3cccc(=O)n3C4)c(=O)oc2c1	11	2	1	111*	-2	nt	146*	104*
N#CCOc1ccc2cc(-c3ccccc3)c(=O)oc2c1	nt	nt	nt	nt	nt	-15	nt	nt
